PREPL inh: inhibitors of human prolyl oligopeptidase-like enzyme PREPL; recombinant PREPL, fluorescence polarization activity-based probe; inhibition, % at 5.96 µM; 320,000 tested, 0.68% active; in the data active means inhibition above about 43%
LYPLA1 inh: blocks human lysophospholipase 1, a PME1 counter-screen. O75608. recombinant LYPLA1, FP-Rh probe fluorescence polarization. inhibition, % at 5.9 µM. 320,000 tested, 0.16% active;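 active means inhibition above the mean of all tested compounds plus 3 SD, set per campaign, cut at about 14% in these data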;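 further: inhibitors block serine hydrolase probe labeling of LYPLA1 so polarization falls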
Target sequence (O75608 whole entry, looked up): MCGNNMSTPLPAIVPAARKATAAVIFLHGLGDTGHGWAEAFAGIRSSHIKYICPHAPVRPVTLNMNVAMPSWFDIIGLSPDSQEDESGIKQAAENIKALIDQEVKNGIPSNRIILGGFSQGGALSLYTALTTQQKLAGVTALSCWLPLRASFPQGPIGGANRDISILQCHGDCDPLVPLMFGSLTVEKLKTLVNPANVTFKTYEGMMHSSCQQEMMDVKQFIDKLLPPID
LYPLA2 inh: LYPLA2 (human) inhibition in PME1 counter-screen. recombinant LYPLA2, FP-Rh probe fluorescence polarization. AID 2177. 320,000 tested, 0.38% active. inhibition, % at 5.9 µM. O95372;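 active means inhibition above the screen-wide mean plus 3 SD, limit set per campaign, cut at about 26% in these data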
PME-1 primary: PME-1 (human) inhibition; recombinant PME-1, FP-Rh probe fluorescence polarization; inhibition, % at 5.9 µM; 320,000 tested, 0.53% active; AID 2130;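 active means inhibition above the campaign mean of all compounds plus 3 SD, cut at about 26% in these data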;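 further: competitive labeling of PME-1 active site by serine hydrolase directed probe; inhibitors block probe labeling so polarization falls and inhibition rises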
Target sequence (Q9Y570 whole entry, looked up): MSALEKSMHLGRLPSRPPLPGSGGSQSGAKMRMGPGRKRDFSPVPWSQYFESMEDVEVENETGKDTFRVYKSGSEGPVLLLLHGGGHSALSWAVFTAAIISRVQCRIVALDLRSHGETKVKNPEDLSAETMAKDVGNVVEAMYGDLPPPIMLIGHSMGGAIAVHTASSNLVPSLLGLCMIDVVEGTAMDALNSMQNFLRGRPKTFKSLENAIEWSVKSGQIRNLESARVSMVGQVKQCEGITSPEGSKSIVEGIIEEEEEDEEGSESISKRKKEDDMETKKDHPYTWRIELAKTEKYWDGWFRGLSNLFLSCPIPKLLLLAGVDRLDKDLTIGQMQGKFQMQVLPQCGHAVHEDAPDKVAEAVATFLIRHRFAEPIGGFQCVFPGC
Fam108B counter: blocks mouse Fam108B hydrolase in RBBP9 counter-screen. recombinant Fam108B, FP-Rh probe fluorescence polarization. inhibition, % at 9.51 µM. 300,000 tested, 0.33% active. AID 1947;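 active means inhibition above the screen mean inhibition plus 3 SD, computed separately per campaign, cut at about 18% in these data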;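 further: inhibitors lower polarization as less probe binds the enzyme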
Fam108b inh conf: confirmation of mouse Fam108b serine hydrolase inhibitors; shares compounds with Fam108B counter; recombinant Fam108b, FP-Rh probe fluorescence polarization; inhibition, % at 9.51 µM; 930 tested, 44% active; AID 1978;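 active means inhibition above a limit from the primary screen, the mean over all compounds plus 3 SD, cut at about 19% in these data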;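 further: inhibitors free the probe so polarization falls as inhibition rises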
Fam108b ABPP HTS: mouse ABHD17B inhibition; shares compounds with Fam108B counter; recombinant Fam108b, gel-based ABPP, fluorophosphonate probe; inhibition, % at 20 µM; 260 tested, 44% active; AID 588649; in the data active means inhibition above about 40%
A number is an active result; 0 = inactive; - = no result shown. Rows were chosen to be rich in hits. Some 1.3% of all compounds tested hit in one or more screens of this group.

SMILES | PREPL inh | LYPLA1 inh | LYPLA2 inh | PME-1 primary | Fam108B counter | Fam108b inh conf | others
O=C(Nc1ccc(OCc2ccccc2)cc1)Nc1ccccc1C(=O)NCCCN1CCOCC1 | 0 | 0 | 0 | 0 | 0 | -
O=C(N/N=C/c1ccc(O)cc1)c1cccc(N/N=C/c2ccc(O)cc2)c1 | 0 | 0 | 0 | 31 | 56 | 48
CN(c1ccccc1)c1ccc(/C=C(\CCC(=O)O)c2nc3ccccc3s2)cc1[N+](=O)[O-] | 0 | 0 | 0 | 0 | 20 | 0
O=C(O)CC(C(=O)O)N1C(=O)/C(=C/C=C/c2ccco2)SC1=S (centres undefined) | 0 | 0 | 0 | 0 | 34.1 | 0
C=CCN(CC(O)c1cccc([N+](=O)[O-])c1)C(C)CCc1ccccc1 (centres undefined) | 0 | 0 | 0 | 0 | 0 | -
COC(=O)c1c(-c2cccnc2)csc1NC(=O)c1ccc2c(c1)OCO2 | 0 | 0 | 0 | 0 | 0 | -
O=C(Cc1ccccc1)NNS(=O)(=O)c1ccccc1[N+](=O)[O-] | 0 | 0 | 0 | 0 | 0 | -
Cc1cc2cc(CNC(=O)COc3ccccc3)ccc2n1C | 52 | 0 | 0 | 0 | 0 | -
COc1ccc(NC(=O)c2cc3c(-c4ccc(OC)c(OC)c4)nn(C)c3s2)cc1OC | 0 | 0 | 0 | 0 | 46.4 | 0
O=C1NN(c2ccccc2)C(=O)/C1=C/c1ccc(Sc2cccc3ccccc23)o1 | 0 | 0 | 0 | 0 | 29.2 | 0
Nc1ccc2nc(-c3cccc(-c4nc5ccc(N)cc5[nH]4)c3)[nH]c2c1 | 0 | 0 | 0 | 51 | 25 | 146 | Fam108b ABPP HTS=90
O=[N+]([O-])c1ccc(-[n+]2ccc3ccccc3c2)c([N+](=O)[O-])c1 | 0 | 0 | 0 | 0 | 0 | -
Cc1cccc(C2Nc3cccc4cccc(c34)N2)c1 | 0 | 0 | 0 | 0 | 0 | -
COc1ccc(CCNC(=O)COc2ncnc3cc([N+](=O)[O-])ccc23)cc1 | 0 | 0 | 0 | 0 | 0 | -
O=C1NC(=O)/C(=C/c2ccc(-c3cc(C(=O)O)ccc3Cl)o2)S1 | 0 | 0 | 0 | 0 | 0 | -
O=S(=O)(c1c(F)cccc1F)N1CCN(C(=S)NCc2ccc3c(c2)OCO3)CC1 | 0 | 0 | 0 | 0 | 25 | 0
CCCCN(C)CCCNC(=O)CN1N=C(c2ccc(Cl)cc2)CCC1=O | 0 | 0 | 0 | 0 | 0 | -
N/N=C(/Cc1nc2ccccc2[nH]1)c1ccc([N+](=O)[O-])cc1 | 0 | 0 | 0 | 0 | 0 | -
S=C(NCCNC(=S)Nc1ccccc1)Nc1ccccc1 | 0 | 0 | 0 | 32.8 | 0 | -
COc1ccc(S(=O)(=O)/N=C2\C=C(Nc3ccc(O)cc3)C(=O)c3ccccc32)cc1 | 0 | 0 | 0 | 36.2 | 28.1 | 37.1 | Fam108b ABPP HTS=65.0
CC(C)c1nnc(NC(=O)CCC(=O)N2CCN(c3ccc(F)cc3)CC2)s1 | 0 | 0 | 0 | 0 | 0 | -
O=C(c1ccc(N2CCCC2=O)cc1)N1CCN(c2ccccc2Cl)CC1 | 0 | 0 | 0 | 0 | - | -
CCc1cc2c(SCc3nc4sc(C(C)=O)c(C)c4c(=O)[nH]3)ncnc2s1 | 0 | 0 | 0 | 0 | 0 | -
CSC1=NSC2=NC(=O)/C(=C\c3coc4ccccc4c3=O)C(=N)N12 | 0 | 0 | 0 | 0 | 30.9 | 53.6 | Fam108b ABPP HTS=0
CCCC/C(O)=C1\C(=O)CCCC1=NCCc1c(C)[nH]c2ccccc12 | 0 | 0 | 0 | 0 | 0 | -
SMILES | PREPL inh | LYPLA1 inh | LYPLA2 inh | PME-1 primary | Fam108B counter | Fam108b inh conf | others
COc1ccc(/C=N/NC(=O)c2cc3c(OC)ccc(OC)c3[nH]2)cc1O | 0 | 0 | 0 | 40 | 30 | 0
O=C1C(Nc2ccccc2)=CC(=NS(=O)(=O)c2cccs2)c2ccccc21 | - | - | - | - | - | - | Fam108b ABPP HTS=0
O=C1NC(=S)/C(=C\c2ccc(-c3ccccc3Cl)o2)S1 | 0 | 0 | 0 | 37.0 | 28.8 | 45.3 | Fam108b ABPP HTS=65.0
CCN1CCN(C(=O)c2sc3ncnc(N4CCc5ccccc5C4)c3c2C)CC1 | 0 | 0 | 0 | 0 | 0 | -
O=C(c1ccc2oc(CCCc3ccccc3)nc2c1)N1CCCC(CCCO)C1 (centres undefined) | 0 | 0 | 0 | 42 | 0 | -
COc1ccccc1OCC(=O)Nc1cccc(S(=O)(=O)NC2=NCCCCC2)c1 | 0 | 0 | 0 | 0 | 0 | -
COc1cc(/C=N/NC(=O)[C@H](Cc2c[nH]c3ccccc23)NC(=O)OCC(C)C)cc([N+](=O)[O-])c1O | 0 | 0 | 0 | 30 | 0 | -
S=C(NCc1ccc2[nH]c3c(c2c1)CCCC3)Nc1ccccc1 | 0 | 0 | 0 | 0 | 21 | 0
COc1cc(C(=O)OCC(=O)c2cc(C)n(CC3CCCO3)c2C)ccc1OCC(=O)N1CCOCC1 (centres undefined) | 0 | 0 | 0 | 0 | 0 | -
CC(NC(=O)Cc1ccccc1)C1COc2ccccc2O1 (centres undefined) | 0 | 0 | 0 | 0 | 125 | 0
O=C(c1cc([N+](=O)[O-])ccc1N1CCCCC1)N1CCCCC1 | 0 | 0 | 0 | 0 | 38 | 0
O=C1CCCN1CCC1CCN(C2CC(=O)N(Cc3ccc(N4CCCC4=O)cc3)C2=O)CC1 (centres undefined) | 0 | 0 | 0 | 0 | 0 | -
COc1cc(-c2nc(-c3ccc4c(c3)-c3ccccc3S4(=O)=O)c(-c3ccccc3)[nH]2)cc(OC)c1O | 0 | 0 | 0 | 0 | 32 | 37 | Fam108b ABPP HTS=80
O=C1CCCC/C1=C\Nc1ccc(C(=O)O)c(O)c1 | 0 | 0 | 0 | 0 | 0 | -
O=C1[C@@H]2Cc3c([nH]c4ccccc34)C(c3ccccc3)N2C(=O)CN1C1CC1 (some centres undefined) | 0 | 0 | 0 | 27 | 19 | 0
CSc1ccccc1NC(=O)CN1CCN(S(=O)(=O)c2ccccc2[N+](=O)[O-])CC1 | 0 | 0 | 0 | 0 | - | -
O=C(OCCc1cc2ccccc2c(=O)o1)N1CCOCC1 | 0 | 0 | 0 | 0 | - | -
Cc1[nH]c2ccccc2c1/C=N/NC(=O)C1CC1(c1ccccc1)c1ccccc1 (centres undefined) | 0 | 0 | 0 | 41.8 | 21.1 | 0
O=C(c1ccccc1)c1c(-c2ccccc2)[nH]n(-c2ccccc2)c(=O)c1=O | 0 | 0 | 0 | 0 | 0 | -
O=C(O)CN1C(=O)/C(=C\c2ccccc2OCc2ccc(F)cc2)SC1=S | 0 | 0 | 0 | 0 | 0 | -
CC(=O)Nc1ccc(OC(=O)N2CCCC2)cc1 | 0 | 0 | 0 | 0 | 0 | -
COC(=O)C(C)Sc1nc2c(cnn2-c2ccc(Cl)cc2)c(=O)[nH]1 (centres undefined) | 0 | 0 | 0 | 0 | 0 | -
CCOC(=O)C1=C(COC(=O)C2(C)CC2(Cl)Cl)NC(=O)NC1c1ccccc1 (centres undefined) | 0 | 0 | 0 | 0 | 0 | -
O=C(NN1C(=O)/C(=C/C=C/c2ccco2)SC1=S)c1ccccc1O | 0 | 0 | 0 | 0 | 44.4 | 24.9
O=[N+]([O-])c1ccc(N/N=C/c2ccccc2O)cc1 | 0 | 0 | 0 | 45 | 47 | 30
NC(=O)c1ccc(Oc2ccc3ccc(=O)oc3c2)c([N+](=O)[O-])c1 | 0 | 0 | 38 | 0 | 0 | -
Cc1cccc(NC(=O)N2CCCC(CNC(=O)c3ccccc3Cl)C2)c1C (centres undefined) | 0 | 0 | 0 | 0 | 0 | -
